Out of some 190,000 compounds screened, about 1,700 (0.89%) were called active.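 The calls were made as follows: active = inhibition above the mean inhibition across all screened compounds plus 3 SD (cut at about 44% in these data); inactive = the rest.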 The sample as a whole holds a higher share of actives than the screen did.
Experiment: IL-6 driven STAT3 reporter inhibitors, primary screen, U3A cells, luciferase, luminescence, MLSCN library (AID 862);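 also: 0% = DMSO only wells and 100% = 100 µM nifuroxazide control wells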
Details: IL-6 STAT3-luciferase reporter, at 5.5 µM, hits give high values, host cell line lacks STAT1
In the case of `O=C(OCC(=O)c1cccs1)c1ccc([N+](=O)[O-])o1`, the inhibition is reported as 0.6% (inactive).
With `Cc1cc(NC(=O)CSc2nc3c(cc2C#N)CCCCC3)no1` the inhibition was -1.5% (inactive).
With `CN(/C(=N/S(=O)(=O)c1cccs1)c1ccccc1)c1ccc(O)cc1` the inhibition was -3.2% (inactive).
In the case of `O=C(NCc1ccccc1Cl)C1CCN(S(=O)(=O)N2CCOCC2)CC1`, the inhibition is reported as 2.3% (inactive).
With `Oc1c(Cl)cc(Cl)c(Cl)c1Cc1c(O)c(Cl)cc(Cl)c1Cl` the inhibition was 43.6% (active).
For `O=C(Cc1ccccc1)N1CCN(S(=O)(=O)c2ccc([N+](=O)[O-])cc2)CC1`, the inhibition was -1.6% (inactive).
In the case of `COc1nc(-c2ccc(Cl)cc2)ccc1-c1noc(-c2cccs2)n1`, the inhibition is reported as -4.2% (inactive).
For `COc1ccc(Nc2nc(-c3ccccc3)cs2)cc1`, the inhibition was -10.2% (inactive).
For `CCN(CCCNC(=O)CSc1cc(=O)n(C)c2cc(Cl)ccc12)Cc1ccccc1`, the inhibition was 5.2% (inactive).
For `CC(=O)NC(Cc1ccc(F)c(F)c1)C(=O)NC1CCN(c2nnnn2-c2ccccc2)CC1` (stereo unspecified), the inhibition was 10.3% (inactive).
For `O=C(Nc1ccccc1F)c1ccc(Cn2cc(Br)cn2)cc1`, the inhibition was 14.9% (inactive).
With `Cc1ccc(C2CCN(C(=S)Nc3cccc(Cl)c3)C2)cc1` (stereo unspecified) the inhibition was 0.7% (inactive).
In the case of `Cc1ccc(S(=O)(=O)Nc2ccc3ncccc3c2)cc1`, the inhibition is reported as 49.6% (active).
In the case of `Cn1c(-c2ccc(C(=O)c3ccccc3)s2)nc2ccccc21`, the inhibition is reported as 49.1% (active).
In the case of `CN(c1nc2ccccc2n2c(-c3ccco3)nnc12)S(=O)(=O)c1ccccc1`, the inhibition is reported as 4.1% (inactive).
For `O=C(COC(=O)c1n[nH]c2ccccc12)NCc1ccccc1`, the inhibition was 5.8% (inactive).
In the case of `CCOC(=O)C(C)Sc1nc2ccccc2c(=O)n1CC1CCCCC1` (stereo unspecified), the inhibition is reported as -5.1% (inactive).
With `O=C(NCCCn1ccnc1)C(=O)c1cn(CC(=O)N2CCCCCC2)c2ccccc12` the inhibition was 6.5% (inactive).
For `CCOc1ccc(NC(=O)CC2C(=O)N(c3ccccc3)C(=O)N2CCOC)cc1` (stereo unspecified), the inhibition was -0.8% (inactive).
For `Fc1cccc(CSc2nnc3ccc(-c4ccncc4)nn23)c1`, the inhibition was 9.1% (inactive).
In the case of `Cn1cnnc1Sc1ccc(CN2CCN(C3CCCC3)C(CCO)C2)o1` (stereo unspecified), the inhibition is reported as -6.5% (inactive).
In the case of `[O-][n+]1c2c(nn1-c1ccc(Cl)c(Cl)c1)-c1nonc1CC2`, the inhibition is reported as 5.8% (inactive).
In the case of `Cc1cc(N2CCN(Cc3ccc4c(c3)OCO4)CC2)n2ncnc2n1`, the inhibition is reported as -1.7% (inactive).
For `CN1CCN(c2ccc(NC(=O)c3ccc4c(c3)OCCO4)cc2Cl)CC1`, the inhibition was -19.1% (inactive).
With `COc1cccc(-c2cc(C(=O)N/N=C/c3ccc(OC)c(COC(C)=O)c3)c3ccccc3n2)c1` the inhibition was -6% (inactive).
With `COc1ccc(Nc2ncc(F)c(N3CCOCC3)n2)cc1` the inhibition was 50.7% (active).
In the case of `Cc1cc(=O)[nH]c(N/N=C/c2c(C)nn(-c3ccccc3Cl)c2Cl)n1`, the inhibition is reported as 7.1% (inactive).
With `O=C(NCCSCc1ccccc1)c1ccc(Cl)c(S(=O)(=O)N2CCOCC2)c1` the inhibition was 21% (inactive).
With `CCC(=O)Oc1cccc(C(=O)Nc2ccc(-c3nnc(-c4ccco4)o3)cc2)c1` the inhibition was 11.2% (inactive).
In the case of `CCCNC(=O)c1c(N)n(-c2ccc(S(N)(=O)=O)cc2)c2nc3ccccc3nc12`, the inhibition is reported as 21.5% (inactive).
For `COc1ccc(NC(=O)CSc2nc(C)cs2)cc1`, the inhibition was 10.5% (inactive).
With `CCSc1nnc(NC(=O)Cc2ccccc2OC)s1` the inhibition was 1.7% (inactive).
For `Cn1c(-c2ccco2)nc2cc3ccccc3cc21`, the inhibition was 79.1% (active).
In the case of `N/C(=N\OC(=O)c1ccc2c(c1)OCO2)c1ccc(Br)cc1`, the inhibition is reported as 9.8% (inactive).
In the case of `O=C(C/C(=N\NC(=O)c1ccccc1Br)C(F)(F)F)c1cccs1`, the inhibition is reported as -8.2% (inactive).
For `Cc1ccc(S(=O)(=O)N(C)C)cc1NC(=O)COC(=O)c1c(C)noc1C`, the inhibition was 6.4% (inactive).
With `CCC(C)NC(=O)c1c(N)n(/N=C/c2cccs2)c2nc3ccccc3nc12` (stereo unspecified) the inhibition was 81.7% (active).
With `O=C(Nc1ccccc1C(=O)N1CCOCC1)c1ccc(CSc2ccccc2)cc1` the inhibition was 24% (inactive).
In the case of `Cc1cccc(N(CC(=O)Nc2ccc(-c3nc4ccc(C)cc4s3)cc2)S(C)(=O)=O)c1`, the inhibition is reported as 28% (inactive).
In the case of `O=C(COC(=O)CCc1ccc(S(=O)(=O)N2CCOCC2)cc1)Nc1cccc(Cl)c1`, the inhibition is reported as -7.6% (inactive).
In the case of `COc1ccc(C2=Nc3cc(C)ccc3OC2)cc1`, the inhibition is reported as 66.7% (active).
With `O=C(Nc1cccc(S(=O)(=O)Nc2ccc(Cl)cc2)c1)c1ccc2c(c1)OCCO2` the inhibition was 44.7% (active).
For `O=C(N/N=C/c1ccccc1O)/C(=C/c1ccccc1)CCO`, the inhibition was 3.8% (inactive).
In the case of `Cc1ccc(OCC(=O)Nc2ccc(S(=O)(=O)Nc3ccccn3)cc2)cc1`, the inhibition is reported as 4.3% (inactive).
For `CN(C)CCNC(CC(=O)Nc1ccc(Cl)c(Cl)c1)C(=O)O` (stereo unspecified), the inhibition was 5.8% (inactive).
For `Cc1cc2nc(-c3ccc(NC(=O)c4cccnc4)cc3)oc2cc1C`, the inhibition was 7.8% (inactive).
With `Cc1[nH]c2ccccc2c1C(=O)COC(=O)c1c(-c2ccccc2)noc1C` the inhibition was -1.9% (inactive).
In the case of `O=c1c2c(nc3cc(-c4cccc(Cl)c4)[nH]n13)CCCC2`, the inhibition is reported as 65.7% (active).
With `Cc1ccc(-c2cn3cc(C)ccc3n2)cc1` the inhibition was 103% (active).
In the case of `COc1cc(C(=O)NCc2ccc(-n3cccc3)cc2)cc(OC)c1OC`, the inhibition is reported as 6.8% (inactive).
In the case of `O=C(Nc1cccc(S(=O)(=O)N2CCCCC2)c1)c1ccc2c(c1)OCO2`, the inhibition is reported as 11.4% (inactive).
For `S=c1nc(C23CC4CC(CC(C4)C2)C3)nc2sccn12`, the inhibition was 10% (inactive).
In the case of `CC(=O)NCCc1nc2cc(NC(=O)c3ccccc3)ccc2n1C`, the inhibition is reported as 15.8% (inactive).
For `Cc1nc(CNS(=O)(=O)c2cccnc2)cs1`, the inhibition was 5.7% (inactive).
With `O=C(CCc1ccccc1)Nc1cccc(-c2nnc(-c3ccco3)o2)c1` the inhibition was 15.5% (inactive).
In the case of `O=C(CN1C2=NCCN2c2ccccc21)c1cccs1`, the inhibition is reported as 0% (inactive).
In the case of `CC(C)c1nc(-c2ccccn2)no1`, the inhibition is reported as -0.3% (inactive).
In the case of `CC[C@H]1CN2CCc3cc(OC)c(OC)cc3[C@@H]2C[C@@H]1C[C@H]1NCCc2cc(OC)c(OC)cc21`, the inhibition is reported as 101% (active).
In the case of `COc1ccc(C(=O)Nc2ccc(CN3CCOCC3)cc2)cc1`, the inhibition is reported as -2.1% (inactive).
In the case of `Cc1ccsc1C(=O)OCC(=O)c1cc2ccccc2o1`, the inhibition is reported as 13.5% (inactive).
With `Cc1ccc(Nc2ccccc2N)cc1` the inhibition was 69.5% (active).
